This passage reports log fold change Tl+ flux results from PubChem BioAssay.

A number with no mark means an inactive call. The source made the active and inactive calls.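 How the source made its calls: active means thallium flux through the channel raised or lowered by more than 3 SD from vehicle-only wells, actives on both sides; inactive means the rest.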

For one assay, the system named is R275C. In words: BK channel mutant inhibitors and activators – cell-based, U2OS BacMam, thallium flux, beta subunits, selectivity assay, profiling panel (AID 1259406).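 Further: initial slope of Thallos dye fluorescence rise after thallium is added; log ratio against the mean of 0.3% DMSO vehicle wells on the same plate.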 Particulars: U2OS BacMam BK variants, at 30 µM.
Turning to `CS(=O)(=O)c1ccc(C2=C(c3ccccc3)C(=O)OC2)cc1`, the log fold change Tl+ flux was -0.068.

Take `Cc1cccc(C)c1NC(=O)C1CCCCN1C` (configuration not stated): the log fold change Tl+ flux is -0.0395.

Turning to `COc1ccc(/C=C/C(=O)Nc2ccccc2C(=O)O)cc1OC`, the log fold change Tl+ flux is -0.0585.

`CCCCC(=O)N(Cc1ccc(-c2ccccc2-c2nn[nH]n2)cc1)[C@H](C(=O)O)C(C)C`: the log fold change Tl+ flux is -0.0315.

Take `CC(C(=O)O)c1ccc(-c2ccccc2)c(F)c1` (configuration not stated): the log fold change Tl+ flux was -0.0123.

Take `Nc1ncnc2c1ncn2[C@@H]1O[C@H](CO)[C@@H](O)[C@@H]1O`: the log fold change Tl+ flux was 0.00664.

For `CN(C)c1nc(N(C)C)nc(N(C)C)n1`, the log fold change Tl+ flux was -0.00384.

For the molecule `Cc1occc(=O)c1O`, the log fold change Tl+ flux is -0.0195.

As for `COc1ccc(-c2cc(=O)c3c(OC)c(OC)c(OC)c(OC)c3o2)cc1OC`, the log fold change Tl+ flux was -0.784 (active).

As to `CC(C)NCC(O)COc1cccc2ccccc12` (configuration not stated), the log fold change Tl+ flux was -0.0109.

`COC(=O)[C@H](c1ccccc1Cl)N1CCc2sccc2C1`: the log fold change Tl+ flux was 0.027.

In the case of `C[N+]1(C)CCCC(OC(=O)C(O)(c2ccccc2)c2ccccc2)C1` (configuration not stated), the log fold change Tl+ flux was 0.00512.

`O=[N+]([O-])c1cccc2cn[nH]c12`: the log fold change Tl+ flux is -0.025.

Turning to `C[C@H]1COc2c(N3CCN(C)CC3)c(F)cc3c(=O)c(C(=O)O)cn1c23`, the log fold change Tl+ flux is -0.0297.

In the case of `CC(C)NCC(O)COc1ccc(CC(N)=O)cc1` (configuration not stated), the log fold change Tl+ flux was -0.00467.

Consider `CNCCC(Oc1ccc(C(F)(F)F)cc1)c1ccccc1` (configuration not stated), for which the log fold change Tl+ flux is -0.0214.

In the case of `CC1=C(/C=C/C(C)=C/C=C/C(C)=C\C(=O)O)C(C)(C)CCC1`, the log fold change Tl+ flux was -0.0306.

For `CCc1ccc(CCOc2ccc(CC3SC(=O)NC3=O)cc2)nc1` (configuration not stated), the log fold change Tl+ flux is -0.057.

For `CC[C@H]1OC(=O)[C@H](C)[C@@H](O[C@H]2C[C@@](C)(OC)[C@@H](O)[C@H](C)O2)[C@H](C)[C@@H](O[C@@H]2O[C@H](C)C[C@H](N(C)C)[C@H]2O)[C@](C)(OC)C[C@@H](C)C(=O)[C@H](C)[C@@H](O)[C@]1(C)O`, the log fold change Tl+ flux is -0.104.

A further assay has as its system R275C/beta1. The assay is described as above. To be noted: U2OS BacMam BK variants, at 30 µM.
`CS(=O)(=O)c1ccc(C2=C(c3ccccc3)C(=O)OC2)cc1`: the log fold change Tl+ flux was 0.023.

For the molecule `Cc1cccc(C)c1NC(=O)C1CCCCN1C` (configuration not stated), the log fold change Tl+ flux is -0.0108.

As for `COc1ccc(/C=C/C(=O)Nc2ccccc2C(=O)O)cc1OC`, the log fold change Tl+ flux is -0.0786.

Take `CCCCC(=O)N(Cc1ccc(-c2ccccc2-c2nn[nH]n2)cc1)[C@H](C(=O)O)C(C)C`: the log fold change Tl+ flux was 0.0112.

On to `CC(C(=O)O)c1ccc(-c2ccccc2)c(F)c1` (configuration not stated), for which the log fold change Tl+ flux was 0.0432.

On to `Nc1ncnc2c1ncn2[C@@H]1O[C@H](CO)[C@@H](O)[C@@H]1O`, for which the log fold change Tl+ flux is -0.0305.

As to `CN(C)c1nc(N(C)C)nc(N(C)C)n1`, the log fold change Tl+ flux is -0.054.

On to `Cc1occc(=O)c1O`, for which the log fold change Tl+ flux is -0.0131.

Take `COc1ccc(-c2cc(=O)c3c(OC)c(OC)c(OC)c(OC)c3o2)cc1OC`: the log fold change Tl+ flux is -0.176 (active).

On to `CC(C)NCC(O)COc1cccc2ccccc12` (configuration not stated), for which the log fold change Tl+ flux was 0.0491.

Regarding `COC(=O)[C@H](c1ccccc1Cl)N1CCc2sccc2C1`, the log fold change Tl+ flux was -0.0372.

With `C[N+]1(C)CCCC(OC(=O)C(O)(c2ccccc2)c2ccccc2)C1` (configuration not stated), the log fold change Tl+ flux was 0.0318.

As for `O=[N+]([O-])c1cccc2cn[nH]c12`, the log fold change Tl+ flux is -0.0288.

In the case of `C[C@H]1COc2c(N3CCN(C)CC3)c(F)cc3c(=O)c(C(=O)O)cn1c23`, the log fold change Tl+ flux was 0.0187.

For `CC(C)NCC(O)COc1ccc(CC(N)=O)cc1` (configuration not stated), the log fold change Tl+ flux was 0.0259.

`CNCCC(Oc1ccc(C(F)(F)F)cc1)c1ccccc1` (configuration not stated): the log fold change Tl+ flux is 0.297 (active).

Consider `CC1=C(/C=C/C(C)=C/C=C/C(C)=C\C(=O)O)C(C)(C)CCC1`, for which the log fold change Tl+ flux is -0.0172.

In the case of `CCc1ccc(CCOc2ccc(CC3SC(=O)NC3=O)cc2)nc1` (configuration not stated), the log fold change Tl+ flux was -0.028.

Turning to `CC[C@H]1OC(=O)[C@H](C)[C@@H](O[C@H]2C[C@@](C)(OC)[C@@H](O)[C@H](C)O2)[C@H](C)[C@@H](O[C@@H]2O[C@H](C)C[C@H](N(C)C)[C@H]2O)[C@](C)(OC)C[C@@H](C)C(=O)[C@H](C)[C@@H](O)[C@]1(C)O`, the log fold change Tl+ flux was -0.0277.

A further assay concerns R275C/beta2Delta. The assay is described as above. To be noted: U2OS BacMam BK variants, at 30 µM.
With `CS(=O)(=O)c1ccc(C2=C(c3ccccc3)C(=O)OC2)cc1`, the log fold change Tl+ flux is 0.00437.

With `Cc1cccc(C)c1NC(=O)C1CCCCN1C` (configuration not stated), the log fold change Tl+ flux is 0.00999.

As for `COc1ccc(/C=C/C(=O)Nc2ccccc2C(=O)O)cc1OC`, the log fold change Tl+ flux was 0.0483.

Consider `CCCCC(=O)N(Cc1ccc(-c2ccccc2-c2nn[nH]n2)cc1)[C@H](C(=O)O)C(C)C`, for which the log fold change Tl+ flux is 0.014.

Regarding `CC(C(=O)O)c1ccc(-c2ccccc2)c(F)c1` (configuration not stated), the log fold change Tl+ flux is 0.0621.

`Nc1ncnc2c1ncn2[C@@H]1O[C@H](CO)[C@@H](O)[C@@H]1O`: the log fold change Tl+ flux is -0.0267.

In the case of `CN(C)c1nc(N(C)C)nc(N(C)C)n1`, the log fold change Tl+ flux is -0.0096.

In the case of `Cc1occc(=O)c1O`, the log fold change Tl+ flux is 0.041.

With `COc1ccc(-c2cc(=O)c3c(OC)c(OC)c(OC)c(OC)c3o2)cc1OC`, the log fold change Tl+ flux was -0.278 (active).

As to `CC(C)NCC(O)COc1cccc2ccccc12` (configuration not stated), the log fold change Tl+ flux was 0.188 (active).

`COC(=O)[C@H](c1ccccc1Cl)N1CCc2sccc2C1`: the log fold change Tl+ flux is -0.0599.

Turning to `C[N+]1(C)CCCC(OC(=O)C(O)(c2ccccc2)c2ccccc2)C1` (configuration not stated), the log fold change Tl+ flux is -0.0151.

For the molecule `O=[N+]([O-])c1cccc2cn[nH]c12`, the log fold change Tl+ flux was 0.0285.

Take `C[C@H]1COc2c(N3CCN(C)CC3)c(F)cc3c(=O)c(C(=O)O)cn1c23`: the log fold change Tl+ flux was -0.00628.

`CC(C)NCC(O)COc1ccc(CC(N)=O)cc1` (configuration not stated): the log fold change Tl+ flux is -0.0455.

For `CNCCC(Oc1ccc(C(F)(F)F)cc1)c1ccccc1` (configuration not stated), the log fold change Tl+ flux was 0.0608.

Take `CC1=C(/C=C/C(C)=C/C=C/C(C)=C\C(=O)O)C(C)(C)CCC1`: the log fold change Tl+ flux was 0.0302.

In the case of `CCc1ccc(CCOc2ccc(CC3SC(=O)NC3=O)cc2)nc1` (configuration not stated), the log fold change Tl+ flux is -0.0196.

In the case of `CC[C@H]1OC(=O)[C@H](C)[C@@H](O[C@H]2C[C@@](C)(OC)[C@@H](O)[C@H](C)O2)[C@H](C)[C@@H](O[C@@H]2O[C@H](C)C[C@H](N(C)C)[C@H]2O)[C@](C)(OC)C[C@@H](C)C(=O)[C@H](C)[C@@H](O)[C@]1(C)O`, the log fold change Tl+ flux is 0.033.
